How the values were obtained:
[1] = molecular target: MAP/microtubule affinity-regulating kinase 3 (Homo sapiens) (UniProt P27448); details: at 1 µM;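 note: reported values are averaged percent inhibition of MARK3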
[2] = molecular target: T1, MAP/microtubule affinity-regulating kinase 4 (Homo sapiens) (UniProt Q96L34); details: at 0.1 µM
T1 sequence (whole entry): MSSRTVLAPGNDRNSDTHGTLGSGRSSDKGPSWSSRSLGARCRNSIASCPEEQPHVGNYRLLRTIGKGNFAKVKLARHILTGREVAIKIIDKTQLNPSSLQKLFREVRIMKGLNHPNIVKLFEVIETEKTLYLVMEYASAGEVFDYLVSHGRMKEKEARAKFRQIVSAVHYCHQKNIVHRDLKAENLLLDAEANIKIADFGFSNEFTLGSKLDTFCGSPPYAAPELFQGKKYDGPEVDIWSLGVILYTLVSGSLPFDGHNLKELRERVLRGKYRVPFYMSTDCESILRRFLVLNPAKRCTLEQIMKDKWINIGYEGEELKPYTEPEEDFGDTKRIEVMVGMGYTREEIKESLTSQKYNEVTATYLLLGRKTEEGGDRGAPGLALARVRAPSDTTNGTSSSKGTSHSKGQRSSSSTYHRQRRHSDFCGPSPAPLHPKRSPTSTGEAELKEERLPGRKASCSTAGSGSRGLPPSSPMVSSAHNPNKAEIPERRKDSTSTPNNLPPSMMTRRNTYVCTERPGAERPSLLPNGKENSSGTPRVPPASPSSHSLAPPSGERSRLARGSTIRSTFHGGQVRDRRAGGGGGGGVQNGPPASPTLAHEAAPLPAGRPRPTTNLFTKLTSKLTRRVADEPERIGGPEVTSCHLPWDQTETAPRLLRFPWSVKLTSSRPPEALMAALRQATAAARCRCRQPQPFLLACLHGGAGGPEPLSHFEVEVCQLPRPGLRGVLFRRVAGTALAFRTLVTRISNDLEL

[3] = molecular target: T1, MAP/microtubule affinity-regulating kinase 4 (Homo sapiens); details: at 1 µM
[4] = molecular target: Maternal embryonic leucine zipper kinase (Homo sapiens) (UniProt Q14680); details: at 0.1 µM
Maternal embryonic leucine zipper kinase (Homo sapiens), sequence (Q14680 whole entry, looked up): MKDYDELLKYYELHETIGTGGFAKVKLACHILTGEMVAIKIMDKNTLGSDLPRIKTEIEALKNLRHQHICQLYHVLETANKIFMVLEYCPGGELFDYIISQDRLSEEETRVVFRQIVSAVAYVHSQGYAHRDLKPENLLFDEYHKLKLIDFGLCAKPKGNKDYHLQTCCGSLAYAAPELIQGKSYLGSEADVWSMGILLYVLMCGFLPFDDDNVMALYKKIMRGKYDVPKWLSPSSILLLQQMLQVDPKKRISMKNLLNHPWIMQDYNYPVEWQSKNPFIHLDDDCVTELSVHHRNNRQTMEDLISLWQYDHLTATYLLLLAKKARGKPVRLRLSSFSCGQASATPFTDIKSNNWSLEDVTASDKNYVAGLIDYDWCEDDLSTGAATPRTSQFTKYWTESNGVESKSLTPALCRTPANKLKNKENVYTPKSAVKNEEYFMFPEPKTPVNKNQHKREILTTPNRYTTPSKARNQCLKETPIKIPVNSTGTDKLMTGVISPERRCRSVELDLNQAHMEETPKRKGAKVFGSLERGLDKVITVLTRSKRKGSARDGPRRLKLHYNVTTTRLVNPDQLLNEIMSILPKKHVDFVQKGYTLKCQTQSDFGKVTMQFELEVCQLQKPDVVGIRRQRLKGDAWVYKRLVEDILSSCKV

[5] = molecular target: Maternal embryonic leucine zipper kinase (Homo sapiens) (UniProt Q14680); details: at 1 µM
[6] = molecular target: MAP kinase-interacting serine/threonine-protein kinase 1 (Homo sapiens) (UniProt Q9BUB5); details: at 0.1 µM
MAP kinase-interacting serine/threonine-protein kinase 1 (Homo sapiens), sequence (Q9BUB5 whole entry, looked up): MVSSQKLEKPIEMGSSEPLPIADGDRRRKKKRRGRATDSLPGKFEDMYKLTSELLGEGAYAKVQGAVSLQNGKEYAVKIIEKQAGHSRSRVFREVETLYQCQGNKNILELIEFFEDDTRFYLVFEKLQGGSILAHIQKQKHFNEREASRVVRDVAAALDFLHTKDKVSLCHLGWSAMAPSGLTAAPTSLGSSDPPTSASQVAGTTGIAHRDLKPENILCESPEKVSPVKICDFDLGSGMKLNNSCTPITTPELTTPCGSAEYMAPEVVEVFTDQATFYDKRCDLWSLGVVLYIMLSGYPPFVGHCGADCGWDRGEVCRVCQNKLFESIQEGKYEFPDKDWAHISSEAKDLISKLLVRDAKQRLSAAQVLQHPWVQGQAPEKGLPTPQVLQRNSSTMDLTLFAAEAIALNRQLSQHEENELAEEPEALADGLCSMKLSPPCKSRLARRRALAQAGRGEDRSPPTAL

[7] = molecular target: MAP kinase-interacting serine/threonine-protein kinase 1 (Homo sapiens) (UniProt Q9BUB5); details: at 1 µM
[8] = molecular target: MAP kinase-interacting serine/threonine-protein kinase 2 (Homo sapiens) (UniProt Q9HBH9); details: at 0.1 µM
MAP kinase-interacting serine/threonine-protein kinase 2 (Homo sapiens), sequence (Q9HBH9 whole entry, looked up): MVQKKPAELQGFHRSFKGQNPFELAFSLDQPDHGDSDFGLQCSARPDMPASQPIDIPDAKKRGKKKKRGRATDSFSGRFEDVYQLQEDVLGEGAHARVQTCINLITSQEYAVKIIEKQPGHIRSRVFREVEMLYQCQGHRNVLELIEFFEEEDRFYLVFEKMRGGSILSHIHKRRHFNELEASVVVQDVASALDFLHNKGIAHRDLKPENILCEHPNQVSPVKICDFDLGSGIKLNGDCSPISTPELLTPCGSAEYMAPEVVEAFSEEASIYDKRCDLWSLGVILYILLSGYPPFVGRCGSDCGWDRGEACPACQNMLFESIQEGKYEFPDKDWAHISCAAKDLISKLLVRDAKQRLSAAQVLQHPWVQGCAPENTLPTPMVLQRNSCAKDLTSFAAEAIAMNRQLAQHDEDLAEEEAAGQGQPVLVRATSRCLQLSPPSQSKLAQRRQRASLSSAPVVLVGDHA

[9] = molecular target: MAP kinase-interacting serine/threonine-protein kinase 2 (Homo sapiens) (UniProt Q9HBH9); details: at 1 µM
[10] = molecular target: Serine/threonine-protein kinase MARK2 (Homo sapiens) (UniProt Q7KZI7); details: at 0.1 µM;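 note: mean percent inhibition of PAR-1Balpha kinase activity, reported from the GSK PKIS screen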
Serine/threonine-protein kinase MARK2 (Homo sapiens), sequence (Q7KZI7 whole entry): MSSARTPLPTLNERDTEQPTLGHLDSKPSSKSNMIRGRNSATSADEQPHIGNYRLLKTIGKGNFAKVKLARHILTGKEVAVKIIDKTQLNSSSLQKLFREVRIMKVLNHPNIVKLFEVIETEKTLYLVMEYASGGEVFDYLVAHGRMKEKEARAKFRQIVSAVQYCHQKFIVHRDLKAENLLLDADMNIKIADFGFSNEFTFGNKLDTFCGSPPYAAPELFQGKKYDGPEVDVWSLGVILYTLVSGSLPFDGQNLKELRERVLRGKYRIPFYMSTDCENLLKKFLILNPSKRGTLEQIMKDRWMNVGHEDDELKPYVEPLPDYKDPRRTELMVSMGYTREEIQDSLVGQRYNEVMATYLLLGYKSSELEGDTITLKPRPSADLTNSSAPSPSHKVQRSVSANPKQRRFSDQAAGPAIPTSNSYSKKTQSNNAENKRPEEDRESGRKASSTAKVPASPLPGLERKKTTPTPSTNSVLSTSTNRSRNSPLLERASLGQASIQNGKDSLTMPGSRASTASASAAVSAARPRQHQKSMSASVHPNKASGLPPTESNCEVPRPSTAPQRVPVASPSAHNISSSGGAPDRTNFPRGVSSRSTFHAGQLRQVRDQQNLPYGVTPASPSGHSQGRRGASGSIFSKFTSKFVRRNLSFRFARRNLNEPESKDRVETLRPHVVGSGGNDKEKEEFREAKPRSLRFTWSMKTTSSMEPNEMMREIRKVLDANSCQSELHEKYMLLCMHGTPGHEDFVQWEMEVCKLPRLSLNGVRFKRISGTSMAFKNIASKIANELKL

MAP/microtubule affinity-regulating kinase 3 (Homo sapiens), sequence (P27448 whole entry, looked up): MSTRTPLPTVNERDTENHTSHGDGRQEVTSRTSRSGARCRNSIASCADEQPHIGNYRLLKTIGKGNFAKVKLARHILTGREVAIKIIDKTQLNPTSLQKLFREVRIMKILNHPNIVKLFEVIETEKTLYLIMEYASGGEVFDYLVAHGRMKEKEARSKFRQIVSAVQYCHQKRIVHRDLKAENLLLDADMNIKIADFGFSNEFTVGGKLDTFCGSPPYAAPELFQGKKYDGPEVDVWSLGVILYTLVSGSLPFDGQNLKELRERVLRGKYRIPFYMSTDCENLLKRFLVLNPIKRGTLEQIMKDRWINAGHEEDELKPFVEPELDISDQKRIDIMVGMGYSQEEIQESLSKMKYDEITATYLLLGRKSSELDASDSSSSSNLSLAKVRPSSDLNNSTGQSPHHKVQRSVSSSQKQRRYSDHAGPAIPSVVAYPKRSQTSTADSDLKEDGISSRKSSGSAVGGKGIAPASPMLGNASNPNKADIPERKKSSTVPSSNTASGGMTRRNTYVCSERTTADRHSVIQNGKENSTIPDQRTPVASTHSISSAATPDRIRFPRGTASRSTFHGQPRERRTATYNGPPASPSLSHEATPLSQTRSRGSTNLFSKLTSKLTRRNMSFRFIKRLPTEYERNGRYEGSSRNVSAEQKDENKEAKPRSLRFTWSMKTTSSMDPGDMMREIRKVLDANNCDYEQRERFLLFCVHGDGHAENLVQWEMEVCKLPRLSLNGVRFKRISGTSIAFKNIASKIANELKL

Compound | inhibition [1] [%] | inhibition [2] [%] | inhibition [3] [%] | inhibition [4] [%] | inhibition [5] [%] | inhibition [6] [%] | inhibition [7] [%] | inhibition [8] [%] | inhibition [9] [%] | inhibition [10] [%]
CN(C)CCOc1ccc(-c2cc(-c3ccc4c(c3)CCC4=NO)c(-c3ccncc3)o2)cc1 | -0.6 | -0.26 | 0.68 | -1.71 | -1.71 | 1.14 | 5.12 | 0.16 | 2.71 | -1.72
Cc1ccc(C(=O)NC2CCC2)cc1-c1ccc(C(=O)NCC2CC2)cc1 | 0.6 | 0.84 | 0.72 | 3.33 | 1.69 | 0.33 | 3.09 | 0.84 | 1.97 | 0.5
COc1cc(Nc2ncc3c(C)nc(-c4cccc(Oc5ccccc5)c4)n3n2)cc(OC)c1OC | 29.3 | 1.25 | 3.17 | 3.48 | 10.8 | 0.32 | 0.56 | 0.07 | 1.2 | 0.41
COc1cc2ncn(-c3cc(OCCc4ccccc4)c(C(N)=O)s3)c2cc1OC | 1.74 | 0.87 | 0.86 | 3.07 | 1.31 | 2 | 6.3 | 0.86 | 12.8 | 1
CCS(=O)(=O)c1ccc(OC)c(Nc2ncc(-c3ccccc3Cl)o2)c1 | -1.14 | -1.13 | 0.41 | -0.46 | 3.44 | 1.1 | 5.2 | 0.17 | 7.7 | 1.4
C[C@@H](Oc1cc(-n2cnc3ccc(OC4CCN(C)CC4)cc32)sc1C(N)=O)c1ccccc1Cl | 8.01 | 2.31 | 5.68 | 6.66 | 26.9 | 3.58 | 17.6 | 3.77 | 21 | 2.47
Cc1ccc(C(=O)NC(C)C)cc1-c1ccc(C(=O)NCC2CC2)cc1 | -0.42 | 1.15 | 0.5 | -2.85 | -2.99 | -1.07 | -0.97 | -0.04 | 1.12 | 0.38
COc1cc(C)c(N(C)C(=O)CN(C)C)cc1Nc1nc(Nc2cccc(F)c2C(N)=O)c2cc[nH]c2n1 | 4.11 | 1.12 | 1.75 | -1.34 | 5.45 | -0.51 | 1.72 | -1.19 | -0.74 | 0.4
O=C(NCC1CC1)c1ccc(-c2cccc(C(=O)NC3CC3)c2)cc1 | 6.77 | 0.89 | 0.47 | 1.66 | 0.83 | 1.09 | 0.19 | -1.06 | 0.04 | 0.08
NS(=O)(=O)c1ccc(Nc2cc(-c3ccc(O)c(F)c3)n[nH]2)cc1 | 4.97 | 1.26 | 11.7 | -5.49 | 39.3 | -0.77 | 6.93 | 0.26 | 7.33 | 0.4
N#Cc1ccc(Oc2nccc(-c3c(-c4ccc(F)cc4)ncn3C3CCNCC3)n2)cc1 | 0.33 | 2.3 | 2.46 | 6.59 | 4.91 | 2.51 | 2.45 | -0.25 | -0.69 | -1.85
COc1cccc(-n2cnc3c(N/N=C/c4ccncc4)ncnc32)c1 | 3.88 | 0.84 | 4.83 | -1.92 | -4.7 | 0.43 | 16.5 | 3.13 | 13.7 | 0.99
CCC(=O)Nc1ccc(C)c(-c2ccc(C(=O)NCC3CC3)cc2)c1 | -1.15 | 1.46 | 2.23 | 5.17 | 8.13 | 2.05 | 2.8 | 0.52 | 1.17 | 0.59
COc1cc(Nc2ncc3c(C)nc(-c4cccc(C(F)(F)F)c4)n3n2)cc(OC)c1OC | 7.63 | 1.28 | 7.81 | 13.1 | 63.1 | 3.56 | 7.34 | 2.94 | 6 | 0.26
NS(=O)(=O)c1ccc(N/N=C2\C(=O)Nc3ccc(-c4cnco4)cc32)cc1 | 17.4 | 4.35 | 26.1 | 5.8 | 32.9 | 1.41 | 7.87 | 2.14 | 8.88 | 1.73
CN(C)CCCNc1nccc(-c2c(-c3ccc(F)cc3)nn3cc(C(F)(F)F)ccc23)n1 | 3 | 1.09 | 2.72 | 1.14 | 2.95 | 1.94 | 8.83 | 0.89 | 6.51 | -0.22
O=C(Nc1n[nH]c2cc(-c3ccccc3)ccc12)C1CC1 | 9.09 | 2.2 | 5.77 | 5.64 | 3.69 | 6.55 | 31.4 | 3.14 | 10.2 | 1.54

Compound | inhibition [1] [%] | inhibition [2] [%] | inhibition [3] [%] | inhibition [4] [%] | inhibition [5] [%] | inhibition [6] [%] | inhibition [7] [%] | inhibition [8] [%] | inhibition [9] [%] | inhibition [10] [%]
COc1ccc2ncn(-c3cc(O[C@H](C)c4ccccc4Cl)c(C(N)=O)s3)c2c1 | 3.11 | 2.49 | 2.42 | 7.14 | 6.08 | 1.84 | 2.25 | 0.29 | 2.7 | -0.63
C/C(Nc1ccc(S(N)(=O)=O)cc1)=C1/C(=O)Nc2ccccc21 | 19.8 | 4.34 | 28.2 | 2.57 | 41.9 | -1.24 | 3.04 | -1.74 | 3.41 | 2.01
NS(=O)(=O)c1ccc(N/N=C2\C(=O)Nc3ccc(C(=O)NCCCn4ccnc4)cc32)cc1 | 5.47 | 3.39 | 14.6 | 6.78 | 46.9 | 7.7 | 16.8 | 3.98 | 14.2 | 1.13
Fc1ccc(-c2ncn(CCCN3CCOCC3)c2-c2ccncc2)cc1 | 22 | 0.52 | 0.72 | -0.32 | -0.03 | -0.96 | 0.15 | -1.39 | -0.24 | -1.95
FC(F)(F)c1cccc(Nc2nccc(-c3cnn4nc(-c5ccccc5)ccc34)n2)c1 | 1.86 | 1.13 | 1.01 | 4.89 | 32.3 | 2.28 | 2.48 | 0.22 | 4.37 | -0.36
CS(=O)(=O)CCNCc1cc(-c2cc3c(Nc4ccc(OCc5cccc(F)c5)c(Cl)c4)ncnc3s2)cs1 | 3.64 | 1.63 | 1.6 | 5.46 | 10.5 | 2.78 | 7.91 | 1.16 | 7.96 | -0.51
COc1cc(Nc2ncc(-c3ccccc3)o2)cc(OC)c1OC | 22.1 | 2.46 | 13.4 | -0.49 | 5.74 | 4.6 | 30.4 | 1.26 | 24.2 | 2.94
O=C1Nc2ccc(I)cc2C1=Cc1cc(Br)c(O)c(Br)c1 | 2.16 | 1.14 | 2.32 | 2.86 | 13.8 | 2.2 | 7.73 | 2.51 | 17.6 | -0.39
NC(=O)c1ccc(Oc2nccc(-c3c(-c4ccc(F)cc4)ncn3C3CCNCC3)n2)cc1 | 6.64 | 1.51 | 2.24 | 7.28 | 11.6 | 3.92 | 4.27 | 3.56 | 4.79 | 2.73
O=C1NC(=O)C(c2cccc(Cl)c2)=C1Nc1ccc(Cl)c(C(=O)O)c1 | 8 | 0.26 | 1.44 | -0.69 | 3.67 | 3.32 | 5.32 | 2.61 | 4 | -2.87
NCc1ccc(-n2c(-c3nonc3N)nc3cnccc32)cc1 | 22.6 | 4.49 | 13.3 | 33.9 | 88.2 | 4.41 | 13.6 | 1.06 | 10.1 | 4.09
COc1ccc(-c2ccc3c(NC(=O)C4CC4)n[nH]c3n2)cc1 | 2.41 | 0 | -0.43 | -1.74 | -0.77 | 3.03 | 21.5 | 1.32 | 5.48 | 0.67
Fc1ccc(-c2ncn(C3CCNCC3)c2-c2ccnc(Oc3ccc(Oc4ccccc4)cc3)n2)cc1 | 2.05 | 0.75 | 2.59 | 6.35 | 11.1 | 1.1 | 1.53 | 0.72 | 1.76 | 2.71
CCN(CC)Cc1ccc(Nc2nccc(-c3cnn4ncccc34)n2)cc1 | 24.7 | 4.42 | 18.9 | 12.5 | 55.4 | 2.28 | 9.82 | 2.76 | 8.84 | 3.28
COc1ccc(C2=C(N3CCc4ccccc43)C(=O)NC2=O)cc1 | 4.14 | 1.18 | 2.26 | 4.31 | 7.73 | 3.88 | 6.21 | 1.85 | 4.28 | -0.02
NC(=O)Cc1ccccc1Oc1nccc(-c2c(-c3ccc(F)cc3)ncn2C2CCNCC2)n1 | 5.15 | 1.54 | 1.97 | 1.5 | 5.18 | 1.93 | 1.72 | 0.62 | 0.77 | 1.48
NC(=O)c1cc(-c2ccncc2)cc(-c2ccccc2)c1N | 11.9 | 2.69 | 1.61 | 4.36 | 7.85 | 3.23 | 9.56 | 2.09 | 6.55 | 2.08

From ChEMBL document CHEMBL1961873, “Compounds: GSK PKIS; Assays: Nanosyn kinase panel” (2012)
